Compound activity as filed in PubChem BioAssay.
BAZ2B inh: blocks human BAZ2B. Potency, µM (series often up to 114 µM), inactives show at the highest dose activity change, negative = inhibition, most hits filed as inhibitors. Q9UIF8. AlphaScreen BAZ2B-H3K14Ac peptide displacement. 4.4% of 360,000 active; also: % is scaled to controls: 0 for no effect and ±100 for the full control effect; nearly all actives have a fitted effect of over 60% in size
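BAZ2B (50 nM) with biotin-H3(5-23)K14Ac peptide (50 nM) in PBS pH 7.4, 0.01% Tween-20, preformed 30 min, then compound 30 min at room temperature; top concentration 110uM. AlphaScreen streptavidin donor/nickel chelate acceptor beads (10 ug/mL final), 20 min dark, signal read.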
G9a block: blocks human histone lysine methyltransferase G9a; G9a H3K9 monomethylation, AlphaScreen, 2 h; Q96KQ7; AID 504332; Potency, µM (top dose mostly 102 µM), for the others: top-dose activity, negative = inhibition, most hits filed as inhibitors; 8.8% of 350,000 active; also: % is scaled to controls: 0 for no effect and ±100 for the full control effect; nearly all actives have a fitted effect of over 75% in size
Target sequence (Q96KQ7 913-1193 limits assumed): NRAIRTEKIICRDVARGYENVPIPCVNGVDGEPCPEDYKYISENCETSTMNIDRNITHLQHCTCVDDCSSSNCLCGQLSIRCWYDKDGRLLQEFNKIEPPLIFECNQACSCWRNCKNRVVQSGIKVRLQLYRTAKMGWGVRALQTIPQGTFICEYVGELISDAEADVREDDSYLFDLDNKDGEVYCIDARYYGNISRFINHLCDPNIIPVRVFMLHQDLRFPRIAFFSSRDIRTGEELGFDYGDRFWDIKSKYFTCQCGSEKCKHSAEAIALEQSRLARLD
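G9a (20 nM) was preincubated 15 min with compound, then reacted 2 h at room temperature with 500 nM biotin-H3K9 peptide and 20 µM SAM. Monomethyl-H3K9 detected by AlphaScreen using anti-H3K9me1 antibody.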
JMJD2A Tudor: JMJD2A Tudor domain (human) inhibition; AlphaScreen JMJD2A-Tudor / H3K4me3 peptide binding; Potency, µM (doses to about 114 µM), without a hit: at the highest dose activity change, negative = inhibition, most hits filed as inhibitors; 4.4% of 390,000 active; also: % is scaled to controls: 0 for no effect and ±100 for the full control effect; nearly all actives have a fitted effect of over 50% in size
HP1b binding inh: inhibitors of HP1-beta chromodomain binding to methylated histone tails | AlphaScreen HP1-beta / biotin-H3K9me3 peptide binding | P83916 | 0.56% of 390,000 active | Potency, µM (highest dose often 114 µM), without a hit: top-dose activity change, negative = inhibition, hits mostly inhibitors; also: nearly all actives have a fitted effect of over 70% in size
Target sequence (P83916 whole entry, looked up): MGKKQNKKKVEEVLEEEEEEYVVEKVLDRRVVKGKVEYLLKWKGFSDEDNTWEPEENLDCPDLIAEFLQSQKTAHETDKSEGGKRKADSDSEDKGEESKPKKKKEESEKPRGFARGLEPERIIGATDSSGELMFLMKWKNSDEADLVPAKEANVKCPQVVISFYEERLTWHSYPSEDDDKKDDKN
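Compound inhibition of the preformed complex between 50 nM HP1-beta and 50 nM biotinylated H3K9me3 peptide was read by AlphaScreen. Buffer was PBS pH 7.4 with 0.01% Tween-20. Incubations ran 30 min at room temperature, with 10 ug/mL donor/acceptor beads.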
L3MBTL1 inh: L3MBTL1 (human) inhibition; Q9Y468; AlphaScreen L3MBTL1–H3K9me1 peptide binding; Potency, µM (highest dose often 57.1 µM), without a hit: at the highest dose activity, negative = inhibition, most hits filed as inhibitors; 0.66% of 230,000 active; also: % is scaled to controls: 0 for no effect and ±100 for the full control effect; nearly all actives have a fitted effect of over 60% in size
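Read-out is AlphaScreen signal from streptavidin donor and nickel chelate acceptor beads (10 ug/mL final each) bridging L3MBTL1 (50 nM) and biotinylated K9-monomethylated H3(1-15) peptide (75 nM), after 30 min compound exposure at room temperature.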
An asterisk follows results filed as active; ? = inconclusive; / = no result shown; [ ] = remark or other dose. Compounds with a hit are over-represented: about 11% of the library has one in this group of screens. Calls follow the shape of the dose curve; as a rule, active = well fitted inhibition curve with a large enough effect; inconclusive = small, poorly fitted or top-dose-only effect; inactive = no such curve, though single readings can be large or run the other way. Potency is read from the fitted curve at half-maximal effect.

SMILES | BAZ2B inh | G9a block | JMJD2A Tudor | HP1b binding inh | L3MBTL1 inh
CCCn1c2ccccc2c2cnn(CC(=O)NCCc3cc(OC)ccc3OC)c(=O)c21 | -4.5% | -27.0%[59 µM] | -10.6% | 14.1% | /
CCOc1ccc(NC(=O)c2cccc(-n3cccc3)c2)cc1S(=O)(=O)N1CCOCC1 | 5.01µM* | -7.5%[2.33 µM] | / | / | 5.62µM*
COC(=O)c1sc(NC(=S)NNC(=O)c2c(Br)c(C)nn2C)c(C(=O)OC)c1C | 25.1µM* | / | 50.1µM* | -19.0% | /
COc1ccc(C(=O)NCC(c2ccc3c(c2)OCO3)N2CCN(C)CC2)cc1OC (stereo unspecified) | 39.1% | 12.0%[59 µM] | -0.3% | 55.1%[57 µM] | /
CSc1ccccc1NC(=O)Cc1ccccc1[N+](=O)[O-] | 19.1% | -9.3% | -7.2% | 29.0% | -7.3%
COc1ccc(C(=O)/C=C/c2cn(CC(O)CN3CCCCCC3)c3ccccc23)cc1OC (stereo unspecified) | 28.2µM* | ? | ? | -17.5% | /
COc1ccc(-c2cc(C(F)(F)F)n3nc(C(=O)O)c(Cl)c3n2)cc1OC | ? | 9.0%[59 µM] | -16.7% | 15.2% | /
O=C(O)CC(Sc1n[nH]c(=S)s1)C(=O)O (stereo unspecified) | 79.4µM* | / | 44.7µM* | -17.0% | -87.2%
CC(=O)c1sc2nc(-c3cccs3)ccc2c1N | 2.2% | 1.58µM* | 25.1µM* | -3.5% | /
CCN(c1ccccc1)S(=O)(=O)c1cc(C(=O)O)ccc1C | 50.1µM* | 1.4%[0.501 µM] | -23.5% | 8.4% | ?
Cc1oc(-c2cccs2)nc1CS(=O)CC(=O)NC1CCCCCC1 (stereo unspecified) | -1.6% | 39.8µM* | -22.2% | 6.6% | 6.5%
CCCCNC(=S)NC(=O)c1ccc([N+](=O)[O-])cc1 | 50.1µM* | / | ? | -30.0% | -16.2%
CCCCOc1ccc(CNC(=O)C2CCCN(c3nnc(-n4c(C)ccc4C)s3)C2)cc1 (stereo unspecified) | 1.6% | -4.2%[59 µM] | -21.5% | 16.8% | /
Cc1ccc(-n2c(C)cc(/C=N/NC(=O)c3ccncc3)c2C)c(C)c1 | 44.7µM* | ? | ? | 5.8% | -16.2%
COc1cccc(CSc2nc3n(n2)C(c2cccs2)C(C(=O)Nc2ccccc2C)=C(C)N3)c1 (stereo unspecified) | 0.5% | 5.0%[59 µM] | -14.7% | 5.7% | /
CCCOC(=O)c1cc(-c2ccc(/C=C3/C(=O)N(C)C(=O)C(C#N)=C3C)o2)ccc1Cl | / | / | 56.2µM* | ? | /
O=C(O)CCc1ccc(-c2ccccc2)n1-c1cccc(Br)c1 | ? | 15.8µM* | ? | -21.5% | /
CCN1CCCC1CNCc1ccccc1OCc1ccc(F)cc1 (stereo unspecified) | -31.0% | 56.2µM* | -30.9% | 30.1% | /
O=C(CCNC(=O)C1CCN(S(=O)(=O)c2ccc(F)cc2)CC1)NC1CC1 | -14.9% | 44.4% | -11.7% | 32.0% | /
COc1ccc(-n2c(CN3CCC(C)CC3)nc3ccc([N+](=O)[O-])cc3c2=O)c(OC)c1 | ? | ? | -23.5% | 11.9% | /
O=[N+]([O-])c1ccc(-c2nc(Nc3cccc(O)c3)c3ccccc3n2)cc1 | -18.1% | -5.5% | -25.8% | 28.9% | /
COc1cccc(Cn2c(=O)c(-c3cccs3)nc3cnc(N4CCN(C)CC4)nc32)c1 | / | -6.7%[12.7 µM] | / | / | /
C#CCOCCOCCOCCNc1nc(N2CCN(C(=O)[C@H](CCCCN)n3cc(CC(C)O)nn3)CC2)nc(N2CCN(C(=O)[C@H](Cc3ccc(O)cc3)n3cc(CCO)nn3)CC2)n1 (stereo partly specified) | / | / | -21.6% | 13.9% | /
Cn1c(SCC(=O)NC(c2ccccc2)c2ccccc2)nnc1-c1cccs1 | -5.0% | -35.3%[12.7 µM] | 50.1µM* | -11.2% | /
O=C(O)c1cccc(Cn2c(Cl)c(/C=N/Nc3ccccc3)sc2=O)c1 | 25.1µM* | 12.6µM* | ? | 0.9% | /
SMILES | BAZ2B inh | G9a block | JMJD2A Tudor | HP1b binding inh | L3MBTL1 inh
COc1ccc(C(C)=O)cc1COC(=O)c1cccnc1Cl | -19.3% | -7.1% | -4.2% | -1.9% | /
O=C(Nc1cc2c3c(c1)C1CCCC1CN3CC1CCCC21)c1ccccc1 (stereo unspecified) | 28.2µM* | 8.91µM* | ? | ? | -3.6%
CCOC(=O)c1c(C)[nH]c(CCC(=O)Nc2c(Cl)cc(OC)cc2OC)c1C | ? | 1.6%[59 µM] | ? | 3.5%[57 µM] | /
N=C1/C(=C\c2ccc(OCc3ccccc3)cc2)C(=O)N=C2SC(N3CCCC3)=NN12 | -31.4% | / | / | / | -5.2%
CCOc1ccc(CNC(=O)c2cnc3sc(N(CC)CC)nn3c2=O)cc1 | -12.2% | -0.4%[59 µM] | -15.0% | 32.9% | /
O=C(CSc1nnnn1-c1ccccc1)N1CCc2ccccc21 | 10.8% | 12.6µM* | -22.1% | 17.2% | /
CCOc1cccc(C2c3c(oc4ccc(F)cc4c3=O)C(=O)N2c2cc(C)ccn2)c1 (stereo unspecified) | 31.2% | 30.0%[59 µM] | -8.6% | 69.9% | /
O=C(C[n+]1cc(Br)cc(Br)c1)c1ccc(-c2ccccc2)cc1 | ? | 25.1µM* | ? | 16.7% | /
N#CC1=C(N)SC(N)=C(C#N)C1c1ccc([N+](=O)[O-])cc1 | -37.4% | 8.91µM* | 56.2µM* | -36.5% | -12.8%
O=c1[nH]c(=O)n([C@@H]2C[C@H](O)[C@H](CO)O2)cc1C(F)(F)F | / | 18.8%[21.5 µM] | / | / | /
COc1cc(NC(=O)NC(C)c2c(-n3cccc3)sc3c2CCN(C)C3)cc(OC)c1 (stereo unspecified) | ? | ? | ? | -8.0% | /
COc1cccc(-n2c(-c3ccccc3F)nc3c(cnn3-c3ccc(C)cc3)c2=O)c1 | / | -41.8%[59 µM] | ? | 3.7% | /
Cc1cccc(NC(=O)/C(=C\c2ccco2)NC(=O)c2cccs2)c1 | 3.1%[57.1 µM] | 31.6µM* | 89.1µM* | ? | 2.8%
Cc1cc(C)cc(NC(=O)C2CCC(CNS(=O)(=O)c3ccc4c(c3)C(C)(C)C(=O)N4C)CC2)c1 (stereo unspecified) | -18.6% | -37.4%[59 µM] | -21.2% | 32.7% | /
Cc1ccc(C(=O)NNC(=O)C(NC(=O)c2cccc(C)c2)C(C)C)cc1 (stereo unspecified) | 6.3% | -50.5%[59 µM] | -18.4% | 14.9% | 0.2%
C#CCOCCOCCOCCNc1nc(N2CCN(C(=O)[C@H](CCC(=O)O)n3cc(C(N)CC(C)C)nn3)CC2)nc(N2CCN(C(=O)[C@H](Cc3ccc(O)cc3)n3cc(C(N)[C@H](C)CC)nn3)CC2)n1 (stereo partly specified) | 31.6µM* | -139.9%[59 µM] | / | / | -15.7%
N#Cc1ccccc1Cn1c(=O)n(CCCC(=O)NCc2ccccc2Cl)c(=O)c2ccccc21 | 1.0% | 0.1%[59 µM] | -15.1% | 12.2% | /
O=[N+]([O-])c1c(NCCO)cc(N2CCN(Cc3ccc4c(c3)OCO4)CC2)c2nonc12 | -13.8% | ? | -21.8% | 23.5% | -11.9%
CC1=NN(c2ccc(C)cc2)C(=O)/C1=C\C=C\c1ccccc1 | 2.51µM* | 4.47µM* | 4.47µM* | 5.62µM* | ?
CCC(Sc1ncc(S(=O)(=O)c2ccc(C)cc2)c(=O)[nH]1)C(=O)Nc1cc(C)ccc1C (stereo unspecified) | -1.4% | -18.3%[59 µM] | -1.8% | 12.3% | /
O=C(COc1ccc(Br)cc1Cl)NC(=S)Nc1ccccn1 | -15.8% | 79.4µM* | -11.5% | 5.5% | /
O=C(O)CCCCN1C(=O)/C(=C\c2ccc(OCc3ccccc3)c(OCc3ccccc3)c2)SC1=S | 31.6µM* | -21.9% | 17.8µM* | ? | /
N#Cc1c(NC(=O)COC(=O)C2CC3C=CC2C3)oc(-c2ccccc2)c1-c1ccccc1 (stereo unspecified) | ? | 7.08µM* | -2.3%[11.4 µM] | 7.2% | -8.6%
O=C(/C=C/C(=O)N1CCc2ccccc2C1)N1CCc2ccccc2C1 | -14.0% | -0.5%[59 µM] | -15.5% | 27.7% | /
Cn1cnc([N+](=O)[O-])c1SCCO | -14.3% | 22.4µM* | -11.8% | 26.7% | 2.9%
CCCSCCCNC(=O)c1ccc(NC(=O)C2=CSCCO2)cc1 | -12.5% | 30.8% | -12.8% | 53.7% | /
CCN1C(=O)CC(N2CCC(C(=O)N3CCCCCC3)CC2)C1=O (stereo unspecified) | ? | -12.3% | -2.7% | 27.5% | -5.1%[11.4 µM]
COc1cc(/C=C2\SC(=S)N(Nc3ccccc3)C2=O)cc(OC)c1OC | 22.4µM* | ? | ? | ? | ?
Cc1ccc(NC(=O)CN2CC(C)SC2=NC2CCCCC2)cc1 (stereo unspecified) | 7.3% | 50.1µM* | -3.4% | 2.8% | -8.5%
